Screening data: PubChem BioAssay, several laboratories
KLF5 inhibitor: kruppel-like factor 5 inhibition; DLD-1 KLF5 promoter-luciferase reporter, luminescence; inhibition, % at 5 µM; AID 1700; 0.23% of 290,000 active;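 active = inhibition above a per-plate limit of that plate's mean compound inhibition plus 3 SD, cut at about 60% in these data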;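 also: 0% = DMSO wells and 100% = LY294002 at 200 µM; higher means less KLF5 promoter-driven luciferase light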
IEC-6 cytotox: counter-screen for KLF5 inhibitors: cytotoxicity in IEC-6 cells. AID 1825. IEC-6 cytotoxicity, luminescence viability. 0.78% of 290,000 active. inhibition, % at 5 µM;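 also: 0% = plate median of test compound wells and 100% = cytotoxic reference compound wells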
BaF3 parental: parental Ba/F3 viability inhibition as JAK2V617F counter-screen; inhibition, % at 5.6 µM; AID 1486; 1.1% of 220,000 active; CellTiter-Glo ATP luminescence;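 active = inhibition above a per-campaign cutoff, the mean inhibition of all tested compounds plus 3 SD, cut at about 27% in these data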;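 also: 0% = DMSO wells and 100% = JAK Inhibitor I control wells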
aSyn 5UTR inh: 5' untranslated region of α-synuclein, MLPCN primary screen; alpha-synuclein 5'UTR reporter, inhibitor activity; inhibition, % (tested at 7.5 µM); AID 1813; 0.82% of 300,000 active; in the data active = inhibition above about 60%; inconclusive = no clear call, values can overlap the other calls;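 also: H4 neuroglioblastoma cells stably carrying SNCA 5'UTR luciferase fusion; 0% = DMSO wells and 100% = positive control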
Ba/F3 V617F tox: loss of viability in JAK2V617F-driven Ba/F3 cells. 1.1% of 220,000 active. inhibition, % at 5.6 µM. Ba/F3 EpoR-JAK2V617F viability, ATP luminescence;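 active = inhibition above the campaign mean plus 3 SD over all tested compounds, cut at about 24% in these data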;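 also: cytokine-independent growth of Ba/F3 cells driven by EpoR plus mutant JAK2; 0% = DMSO-treated cells and 100% = JAK inhibitor I control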
APP transl inh: APP translation inhibition; AID 1285; inhibition, % at 2 µM; 0.82% of 190,000 active; SH-SY5Y APP 5'UTR-luciferase reporter, luminescence;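 active = inhibition above a set limit, derived from the sample mean plus 3 SD, cut at about 45% in these data; inconclusive = one replicate passes the limit while the other fails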
IEC-6 tox confirm: confirmation of cytotoxic compounds in rat IEC-6 intestinal epithelial cells | IEC-6 rat intestinal epithelial viability, luminescence | inhibition, % at 5 µM | shares compounds with IEC-6 cytotox | 63% of 1,900 active;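 also: 0% = vehicle and 100% = reference cytotoxic drug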
An asterisk follows results filed as active. Most compounds without a hit are left out; they make up all but 2.2% or so of the library. Rule as the data show it, unless noted: active = inhibition above about 22%; inactive = the rest.

What do the screens show for `COC(=O)C1CCN(Cc2cn(-c3ccccc3)nc2-c2ccc3c(c2)OCO3)CC1`?
KLF5 inhibitor: -7.2; IEC-6 cytotox: 6.6; BaF3 parental: 4.4; aSyn 5UTR inh: -17.0; Ba/F3 V617F tox: 1.6; APP transl inh: 1.0

Results for O=[N+]([O-])c1ccc(N/N=C/c2cccnc2)cc1 ?
KLF5 inhibitor: -55.8; IEC-6 cytotox: 24.2*; aSyn 5UTR inh: -13.8; IEC-6 tox confirm: 5.0

What do the screens show for `Cc1cccc(NC(=O)c2ccc(N3C(=O)C4C5C=CC(C6CC56)C4C3=O)cc2)c1` (configuration not stated)?
KLF5 inhibitor: -33.6; IEC-6 cytotox: 22.8*; aSyn 5UTR inh: 38.0; IEC-6 tox confirm: 11.7

What do the screens show for `CCCSc1nnc(Sc2nnnn2-c2ccccc2)s1`?
KLF5 inhibitor: -40.3; IEC-6 cytotox: 42.4*; BaF3 parental: 94.8*; aSyn 5UTR inh: 12.5; Ba/F3 V617F tox: 82.0*; APP transl inh: 94.5*; IEC-6 tox confirm: 26.2*

Results for NC(=S)NNc1c(F)c(F)c(F)c(F)c1F ?
KLF5 inhibitor: 23.1; IEC-6 cytotox: 49.0*; BaF3 parental: 35.0*; aSyn 5UTR inh: 19.9; Ba/F3 V617F tox: 30.0*; APP transl inh: 17.8; IEC-6 tox confirm: -9.2

Results for Cc1c(C(=O)C(=O)N2CCN(C)CC2)c2ccccc2n1C ?
KLF5 inhibitor: -6.1; IEC-6 cytotox: -0.1; BaF3 parental: 0.2; aSyn 5UTR inh: 2.6; Ba/F3 V617F tox: 0.7; APP transl inh: -0.7

Results for Cc1ccc(-n2c(Cl)c(Cl)nc(Cl)c2=O)cc1 ?
KLF5 inhibitor: 21.5; IEC-6 cytotox: 41.1*; BaF3 parental: 57.8*; Ba/F3 V617F tox: 96.3*; APP transl inh: 96.8*; IEC-6 tox confirm: 40.4*

What do the screens show for `COc1ccc(/C=C/C(=O)Nc2ccc(OC)nc2)cc1`?
KLF5 inhibitor: -7.5; IEC-6 cytotox: -6.0; BaF3 parental: 1.4; aSyn 5UTR inh: -46.0; Ba/F3 V617F tox: 1.5; APP transl inh: -4.0

What do the screens show for `O=C(N/N=C/c1cccc(O)c1)c1ccc2c(c1)OCCO2`?
KLF5 inhibitor: 41.2; IEC-6 cytotox: 8.0; aSyn 5UTR inh: 14.9

How did CCCN(CC(=O)Nc1ccccc1C)C(=O)C1CC(=O)N(c2cccc(C)c2C)C1 (configuration not stated) do in these assays?
aSyn 5UTR inh: 6.1

How did O=C(Nc1ccc(N2CCN(C(=O)c3cccs3)CC2)cc1)c1ccc([N+](=O)[O-])o1 do in these assays?
KLF5 inhibitor: 46.7; IEC-6 cytotox: 101.4*; aSyn 5UTR inh: 105.9*; IEC-6 tox confirm: 95.8*

How did COc1cccc(-n2nc(C(N)=O)c(O)cc2=O)c1 do in these assays?
KLF5 inhibitor: -18.3; IEC-6 cytotox: -0.7; BaF3 parental: 3.2; aSyn 5UTR inh: 4.6; Ba/F3 V617F tox: 0.7; APP transl inh: -2.6

What do the screens show for `CC(NC(=S)NNS(=O)(=O)c1cccc([N+](=O)[O-])c1)c1ccccc1` (configuration not stated)?
KLF5 inhibitor: -13.6; IEC-6 cytotox: 2.3; aSyn 5UTR inh: -4.3

How did O=S(=O)(NCc1ccccc1)c1ccc(S(=O)(=O)NCC2CCCO2)cc1 (configuration not stated) do in these assays?
KLF5 inhibitor: -2.5; IEC-6 cytotox: -2.0; BaF3 parental: -0.3; aSyn 5UTR inh: 0.0; Ba/F3 V617F tox: -4.2; APP transl inh: 4.2

What do the screens show for `CCOC(=O)c1[nH]c(C)c(C(=O)c2ccc(C)cc2)c1C`?
KLF5 inhibitor: 15.7; IEC-6 cytotox: 81.7*; BaF3 parental: 77.4*; aSyn 5UTR inh: 36.5; Ba/F3 V617F tox: 77.8*; APP transl inh: 94.9*; IEC-6 tox confirm: 62.2*

How did Cc1ccc(C(=O)NCC(=O)OCC(=O)N2CC(C)OC(C)C2)cc1 (configuration not stated) do in these assays?
aSyn 5UTR inh: -0.3

How did O=C(O)CCNc1ccc(NCCC(=O)O)c2c1C(=O)c1ccccc1C2=O do in these assays?
KLF5 inhibitor: -1.1; IEC-6 cytotox: 24.0*; aSyn 5UTR inh: 14.9; IEC-6 tox confirm: 9.9

Results for CC1=NN(C(N)=S)C(=O)C1N=Nc1ccc(F)cc1 (configuration not stated) ?
KLF5 inhibitor: -128.6; IEC-6 cytotox: -1.1; aSyn 5UTR inh: -88.9

How did CCOC(=O)c1[nH]c(C)c(C(=O)OCc2ccccc2F)c1C do in these assays?
KLF5 inhibitor: 36.3; IEC-6 cytotox: 51.0*; aSyn 5UTR inh: -8.5; IEC-6 tox confirm: 37.9*

Results for O=C(NCc1cccnc1)c1ccc(NC(=O)c2cccc([N+](=O)[O-])c2)cc1 ?
KLF5 inhibitor: -11.3; IEC-6 cytotox: 75.3*; BaF3 parental: 0.1; aSyn 5UTR inh: 4.1; Ba/F3 V617F tox: 20.6; APP transl inh: 9.7; IEC-6 tox confirm: 8.1

How did COc1ccc(C2=Nn3c(nnc3-c3ccc(OC)cc3)SC2)cc1 do in these assays?
KLF5 inhibitor: 52.7; IEC-6 cytotox: 81.9*; BaF3 parental: 75.6*; aSyn 5UTR inh: 99.7*; Ba/F3 V617F tox: 64.0*; APP transl inh: 93.4*; IEC-6 tox confirm: 58.2*

What do the screens show for `Cc1ccc(CS(=O)(=O)c2ncc(Cl)c(C(=O)Nc3ccc(OC(F)F)cc3)n2)cc1`?
KLF5 inhibitor: 9.6; IEC-6 cytotox: 31.3*; aSyn 5UTR inh: inconclusive; IEC-6 tox confirm: 14.6

How did CCN1CCN(c2nc(Nc3cccc(OC)c3)nc(N)c2[N+](=O)[O-])CC1 do in these assays?
KLF5 inhibitor: 12.9; IEC-6 cytotox: 23.5*; aSyn 5UTR inh: -86.4; IEC-6 tox confirm: 8.0

What do the screens show for `Cc1nc2ccc(NC(=O)c3ccccc3)cc2s1`?
KLF5 inhibitor: -94.1; IEC-6 cytotox: -1.1; BaF3 parental: 1.7; aSyn 5UTR inh: -106.3; Ba/F3 V617F tox: -0.8; APP transl inh: -82.2

Results for COc1ccccc1CNS(=O)(=O)c1ccc(-c2cc(C)no2)cc1 ?
KLF5 inhibitor: 53.1; IEC-6 cytotox: 78.9*; aSyn 5UTR inh: 80.0*; IEC-6 tox confirm: 53.3*

What do the screens show for `Cc1ccc(-n2c(=O)[nH]c3ncccc3c2=O)cc1`?
KLF5 inhibitor: 0.2; IEC-6 cytotox: 5.4; BaF3 parental: 6.3; aSyn 5UTR inh: -5.9; Ba/F3 V617F tox: 1.8; APP transl inh: -8.3

How did Cc1ccccc1OCCC(=O)Nc1ccc(S(=O)(=O)N(C)C2CCN(C)CC2)cc1 do in these assays?
aSyn 5UTR inh: 2.4

How did O=C(CSc1nnc(NC(=O)c2ccccc2F)s1)NCC1CCCO1 (configuration not stated) do in these assays?
KLF5 inhibitor: -104.5; IEC-6 cytotox: 1.3; aSyn 5UTR inh: -71.7

What do the screens show for `CCN(CC(=O)Nc1ccc(C)c(S(=O)(=O)N2CCOCC2)c1)Cc1ccccc1`?
aSyn 5UTR inh: -7.8

Results for O=c1c(Cl)c(Cl)cnn1-c1ccccc1 ?
KLF5 inhibitor: 10.0; IEC-6 cytotox: 94.8*; BaF3 parental: -7.9; aSyn 5UTR inh: -29.4; Ba/F3 V617F tox: -1.1; APP transl inh: 96.0*; IEC-6 tox confirm: 30.8*
